Results filed as inconclusive are left out. Where a call stands in place of a potency, no number is given. Activity calls are given as the source filed them. Calls follow the shape of the dose curve; as a rule, active = well fitted inhibition curve with a large enough effect; inconclusive = small, poorly fitted or top-dose-only effect; inactive = flat fitted curve, though single readings scatter.
Assay: qHTS to identify inhibitors of the type 1 interferon - major histocompatibility complex class I in skeletal muscle: primary screen against the NCATS LOPAC collection (AID 1347405);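 also: human myoblasts with HiBiT tag on endogenous HLA-B stimulated by IFN-beta; lytic HiBiT luminescence reporting HLA-B protein level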
Settings: iHSKM muscle cells, IFN-b-induced MHC-I HiBiT luminescence, 24 h; series mostly up to 45.9 µM
Procedure, shortened: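 First, engineered myoblasts carrying HLA-B-HiBiT were seeded in medium lacking dexamethasone with 4 ng/ml IFN-beta. After 1 hr, compounds were pinned in (top 46 uM final, 7 points). After 24 hrs at 37 C, luminescence was measured following 10 min lysis.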
Potency is read from the fitted curve at half-maximal effect.

Structure (SMILES)	Potency
CS(=O)(=O)c1ccc(-n2nc(C(F)(F)F)cc2-c2ccc(F)cc2)cc1	inactive
OC[C@H]1O[C@@H](n2cnc3c(NC4CCCCC4)ncnc32)[C@H](O)[C@@H]1O	inactive
Nc1nc2ccc(Cl)cc2n2c(-c3ccccc3)nnc12	inactive
CN1[C@@H](CC(=O)c2ccccc2)CCC[C@H]1C[C@H](O)c1ccccc1	inactive
Fc1ccc(C(OCCCc2cnc[nH]2)c2ccc(F)cc2)cc1	inactive
O=C(Nc1ccc2c(c1)CCN(Cc1ncn[nH]1)C2)c1ccccc1-c1ccc(C(F)(F)F)cc1	inactive
COc1cc2c(CCNC(C)=O)c[nH]c2cc1Cl	inactive
O=C(CCSCc1ccco1)NNC(=O)N1Cc2ccccc2Oc2ccc(Cl)cc21	inactive
N[C@@H](CC(=O)O)C(=O)O	inactive
CO[C@H]1O[C@@H]2O[C@]3(C)CC[C@@H]4[C@@H](C)CC[C@H]([C@H]1C)[C@]24OO3	inactive
OCC1O[C@H]([S-])[C@H](O)[C@@H](O)[C@@H]1O.[Au+] (stereo partly specified)	17.8 µM (active)
CSc1ccccc1N1CCN(CCCCCC(=O)NC2CCCc3ccccc32)CC1 (stereo unspecified)	inactive
COc1ccc(NC(=O)/C=C/c2ccc(Cl)cc2)cc1	inactive
COc1ccc(Br)cc1S(=O)(=O)NC(=O)/C=C/c1ccccc1Cc1ccc2ccccc2c1	inactive
C[C@@H](CN1CCC(Cc2ccccc2)CC1)[C@@H](O)c1ccc(O)cc1	inactive
Nc1nc2c(ncn2[C@@H]2O[C@H](CO)[C@@H](O)[C@@H]2O)c(=O)[nH]1	inactive
Brc1c(Br)c(Br)c2n[nH]nc2c1Br	inactive
NC(=O)C(=O)O	inactive

Structure (SMILES)	Potency
O=C(O)c1cc([N+](=O)[O-])ccc1NCCCc1ccccc1	inactive
Cn1cc(C2=C(c3ccc(Cl)cc3Cl)C(=O)NC2=O)c2ccccc21	inactive
CC(C)NC[C@@H](O)c1ccc(O)c(O)c1	inactive
NS(=O)(=O)c1ccc(-n2nc(C(F)(F)F)cc2-c2ccc(Cl)cc2)cc1	inactive
CC(C)NC[C@H](O)COc1cccc2[nH]ccc12	inactive
Nc1ncnc2c1ncn2[C@@H]1O[C@H](COP(=O)(O)CP(=O)(O)OP(=O)(O)O)[C@@H](O)[C@H]1O	inactive
Cn1ncc(S(=O)(=O)Cc2ccccc2)c(Br)c1=O	inactive
O=C(Nc1cccc(C(=O)Nc2ccc(S(=O)(=O)O)c3cc(S(=O)(=O)O)cc(S(=O)(=O)O)c23)c1)Nc1cccc(C(=O)Nc2ccc(S(=O)(=O)O)c3cc(S(=O)(=O)O)cc(S(=O)(=O)O)c23)c1	inactive
O=C(Nc1ccc2[nH]ncc2c1)C1CCC1	inactive
CC(C)(C)c1ccc(S(=O)(=O)/C=C/C#N)cc1	7.08 µM (active)
CC[C@H]1OC(=O)[C@H](C)[C@@H](O[C@H]2C[C@@](C)(OC)[C@@H](O)[C@H](C)O2)[C@H](C)[C@@H](O[C@@H]2O[C@H](C)C[C@H](NC)[C@H]2O)[C@](C)(O)C[C@@H](C)CN(C)[C@H](C)[C@@H](O)[C@]1(C)O	inactive
O=C(c1ccc(OCCCc2cnc[nH]2)cc1)C1CC1	inactive
N.N.N.N.N.N.N.N.N.N.N.N.N.N.O.O.[Ru+4].[Ru+5].[Ru+5]	inactive
C=CC(C)=C[C@@]1(C)SC(=O)C(C)=C1O	inactive
NC(N)=NC(=O)c1nc(Cl)c(N2CCCCCC2)nc1N	inactive
Nc1ccn([C@H]2O[C@H](CO)[C@@H](O)C2(F)F)c(=O)n1	inactive
N#C/C(=C\c1ccc(-c2cc(Cl)ccc2Cl)o1)C(=O)Nc1cccc2ncccc12	14.1 µM (active)
CCCC(CCC)C(=O)OC1CC2CCC(C1)[N+]2(C)C (stereo unspecified)	inactive

From PubChem BioAssay (NCATS)
